Compound activity from PubChem.
Wee1 stabilizer = blocks degradation of human Wee1 kinase | P30291 | HeLa Luc-Wee1K328M stability, luciferase luminescence; 100% = proteasome inhibitor MG132 effect | reporter increase, % at 5 µM | hit rate 1.2% among 220,000;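 active means activation above the mean of all tested compounds plus 3 SD, set per screening run, cut at about 8.8% in these data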;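 further: cells exposed to compound for 20 h before luminescence read; 0% = DMSO alone and 100% = MG132 at 30 µM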
Target sequence (P30291 whole entry K328M): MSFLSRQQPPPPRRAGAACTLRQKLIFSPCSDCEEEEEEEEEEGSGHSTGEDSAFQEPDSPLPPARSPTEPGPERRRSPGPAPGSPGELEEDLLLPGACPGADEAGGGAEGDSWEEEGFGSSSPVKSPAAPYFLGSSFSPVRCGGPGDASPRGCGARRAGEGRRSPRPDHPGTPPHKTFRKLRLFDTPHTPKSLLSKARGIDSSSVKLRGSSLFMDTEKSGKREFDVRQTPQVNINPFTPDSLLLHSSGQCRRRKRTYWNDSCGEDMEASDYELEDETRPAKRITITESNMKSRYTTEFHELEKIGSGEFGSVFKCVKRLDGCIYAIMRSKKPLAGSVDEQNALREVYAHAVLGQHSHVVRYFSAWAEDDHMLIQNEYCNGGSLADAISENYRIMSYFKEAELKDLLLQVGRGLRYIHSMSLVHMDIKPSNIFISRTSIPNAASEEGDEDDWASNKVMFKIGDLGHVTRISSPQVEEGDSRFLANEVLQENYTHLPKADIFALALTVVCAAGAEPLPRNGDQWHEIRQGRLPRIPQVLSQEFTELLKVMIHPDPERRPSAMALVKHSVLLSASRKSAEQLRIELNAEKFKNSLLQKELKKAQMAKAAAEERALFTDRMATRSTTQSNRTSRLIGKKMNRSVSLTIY
hgDAF12 agonist = agonists of H. glycines DAF-12 nuclear receptor | hit rate 1.8% among 370,000 | HEK293 GAL4-hgDAF12 UAS-luciferase reporter, agonist luminescence; normalized to butyrate control | activation, % at 6.8 µM;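 active means activation above a cutoff set at the mean of all screened compounds plus 3 SD, cut at about 10% in these data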;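 further: 0% = DMSO wells and 100% = sodium butyrate wells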
hcDAF12 agonist = activators of H. contortus DAF-12 nuclear receptor; HEK293 hcDAF-12 lit1-tk-luc reporter, luminescence; 0% DMSO, 100% Δ7-dafachronic acid; activation, % at 6.8 µM; hit rate 1.4% among 370,000; AID 652067;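 active means activation above the mean of all tested compounds plus 3 SD, cut at about 5.5% in these data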;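 further: 100% = response to 3 µM Δ7-dafachronic acid high control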
DAX1 inh-1 = inhibitors of human orphan nuclear receptor DAX1 (NR0B1); P51843; HEK293 Gal4-DAX1 luciferase reporter, luminescence; inhibition, % at 6.75 µM; hit rate 0.99% among 340,000; AID 504766;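 active means inhibition above the mean over all tested compounds plus 3 SD, cut at about 4.2% in these data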;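 further: 0% = DAX1-transfected cells with DMSO and 100% = empty-vector control cells with DMSO; inhibition shows as a rise in luminescence from relieved DAX1 repression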
ssDAF-12 act = activators of S. stercoralis DAF-12 nuclear receptor; activation, % at 6.8 µM; HEK293 ssDAF-12/GRIP1 lit1-tk-luc reporter, luminescence; % of 3 µM dafachronic acid response; hit rate 1% among 370,000;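 active means activation above the mean over all tested compounds plus 3 SD, cut at about 0.9% in these data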;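 further: 0% = DMSO-only wells and 100% = 3 µM delta7-dafachronic acid wells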
DAX1 inh-2 = inhibitors of DAX1 repression of SF-1 activated StAR promoter; inhibition, % at 6.8 µM; hit rate 1.1% among 370,000; HEK293T StAR-luciferase reporter, SF-1/DAX-1 repression relief;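 active means inhibition above the mean over all tested compounds plus 3 SD, cut at about 3.6% in these data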;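 further: 0% = DAX-1 cells with DMSO and 100% = cells lacking DAX-1 with DMSO; higher inhibition means more luminescence from relief of DAX-1 repression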
An asterisk follows results filed as active; x = no result given. Only some compounds are listed: those with a hit (about 4.6% of all), similar ones and a draw of the others.

SMILES	Wee1 stabilizer	hgDAF12 agonist	hcDAF12 agonist	DAX1 inh-1	ssDAF-12 act	DAX1 inh-2
CCC(CO)Nc1cccc2c1S(=O)(=O)N(Cc1cn(Cc3cccc(C(F)(F)F)c3)nn1)Cc1ccccc1O2 (centres undefined)	x	-1.5	-1.5	x	-1.2	-0.7
O=C(Nc1ccc(F)cc1)Nc1c(-c2ccc(F)cc2)nc2ncccn12	x	0.8	1.0	x	1.8*	-0.3
Cc1ccc2nc(N/C(=N/S(=O)(=O)c3ccc(F)cc3F)c3ccccc3)sc2c1	9.0*	8.0	3.5	0.1	-0.3	0.3
COC(=O)c1c(NC(=O)Cc2ccc(OC)c(S(=O)(=O)N3CCOCC3)c2)sc(C)c1C	x	1.2	0.8	-0.5	-1.2	0.5
CCn1ncc(C(=O)Nc2cc(C)on2)c1C	-1.2	11.8*	1.2	2.2	-0.9	1.4
COc1ccccc1NC(=O)COC(=O)C1CCN(/C=C/C(=O)C(F)(F)F)CC1	-3.0	-2.1	-0.2	3.2	-1.7	-0.1
Cc1ccc(C(=O)c2ccccc2C(=O)OCC(=O)Nc2ccc(SC(F)F)cc2)cc1	1.1	-3.6	-2.1	0.4	-1.3	-1.2
O=S1(=O)CCO[C@H]2Cc3ccccc3[C@H]2N1Cc1ccc(F)cc1	x	2.2	-1.3	-0.2	-1.2	0.2
O=C(OCC1CCC=CO1)C1CCC=CO1 (centres undefined)	x	2.3	1.4	-0.9	-1.3	-1.1
Cc1ccc(NC(=O)c2ccc(Cl)c(S(=O)(=O)Nc3c(C)n(C)n(-c4ccccc4)c3=O)c2)cc1Cl	x	-1.7	-1.1	0.8	-0.5	-0.6
CCOc1c(Br)cc(/C=C2/SC(=O)N(CC(=O)N3CCCC3)C2=O)cc1OC	-0.1	3.8	-2.3	1.1	-0.8	-0.6
N#Cc1ccccc1NC(=O)c1cc(=O)c2ccccc2o1	-3.6	11.0*	-0.6	1.3	-1.6	1.4
Cc1ccccc1NC(=O)Cn1nnc(-c2ccncc2)n1	x	1.9	-1.5	x	-0.1	-0.2
COc1ccc(N2C(=O)CC(c3ccc(OC(C)C)cc3)C2=O)cc1 (centres undefined)	x	-1.1	-1.2	-0.4	-1.5	1.0
COC(=O)C1CN(Cc2cn(CCOC(C)=O)nn2)CCS(=O)(=O)N1Cc1ccc(F)cc1 (centres undefined)	x	0.1	0.5	x	-1.1	0.2
CC(C)=CCC/C(C)=C/CNC(=O)C[C@H]1C[C@H](C(=O)N2CCCCC2)[C@@]2(CCc3ccccc3)c3[nH]c4cc(CCC(=O)N(C)C)ccc4c3CCN2C1=O	x	6.1	-1.1	0.1	0.0	1.3
CCCCN(C(=O)c1ccc(S(=O)(=O)N(C)c2ccccc2)cc1)c1c(N)n(CCC)c(=O)[nH]c1=O	x	0.9	0.2	0.8	-1.0	4.4*
O=C(c1ccccc1)c1ccc2c(c1)OCCOCCOCCO2	-0.9	-1.8	-0.3	2.1	-0.8	0.1
COc1cccc(/C=N/N=C(\N)c2nonc2N)c1O	0.2	12.7*	3.0	2.9	-0.2	2.8
O=C(O)CC(=O)Nc1ccc(Oc2ccc(C(F)(F)F)cn2)c(Cl)c1	9.2*	1.7	0.6	1.0	-1.3	0.1
Cc1ccccc1C(=O)Nc1nnc(SCC(=O)NCc2ccco2)s1	x	11.8*	5.9*	0.9	0.0	8.0*
O=C(Cc1ccc(Br)cc1)N1CCOCC1	x	-1.1	0.7	1.8	0.9*	1.0
COc1ccc(C(=O)/C=C(/C)N(C)C)cc1	-1.7	-3.1	-0.8	1.3	-1.3	0.0
O=[N+]([O-])c1ccc2[nH]c(=S)sc2c1	x	2.8	2.7	-1.2	2.2*	-0.2
COc1ccc(C(=O)COC(=O)c2n[nH]c3ccccc23)c(OC)c1	x	12.3*	3.8	1.5	-0.5	4.2*
SMILES	Wee1 stabilizer	hgDAF12 agonist	hcDAF12 agonist	DAX1 inh-1	ssDAF-12 act	DAX1 inh-2
Cc1cccnc1NC(=O)C(C)N1C(=O)c2ccccc2C1=O (centres undefined)	1.2	0.9	0.3	7.5*	-0.8	0.0
CCC(C)NC(=O)c1cc(-c2ccc(OC)cc2)on1 (centres undefined)	5.4	11.1*	3.0	1.3	-1.2	2.2
COc1ccc(-c2cc3nc(C)c(C)c(N4CCN(C(=O)c5ccoc5)CC4)n3n2)cc1	x	0.5	-1.4	-1.9	-0.1	-4.2
CC(C)c1ccc2oc(-c3ccc(NC(=O)c4ncn[nH]4)cc3)nc2c1	0.6	7.2	0.8	-0.4	-0.5	4.0*
Fc1cc(F)c(CSc2nnc(-c3cccnc3)n2Cc2ccccc2)cc1F	x	-1.2	-1.9	x	-1.3	0.5
Cc1noc(C)c1COc1ccccc1C(=O)NCCc1ccc(Cl)cc1	x	0.3	-0.5	0.4	-1.4	1.0
COc1cccc(-c2cc(C(=O)Nc3cccc(O)c3)no2)c1	6.2	10.7*	5.4	-1.6	-0.2	3.5
Cc1nc2ccc(S(=O)(=O)NCC(=O)N3CCc4ccccc43)cc2s1	0.0	-0.4	2.9	0.8	0.9*	0.8
COC(=O)c1ccc(NC(=O)c2ccc(OC(C)=O)c(OC)c2)cc1	2.0	9.3	3.2	-1.1	-1.6	4.0*
CCOC(=O)[C@]12CCCC=C1N(Cc1ccc(Cl)cc1Cl)C(=O)[C@H](CC(=O)NCc1ccc(OC)c(OC)c1)C2	x	-2.5	-0.8	x	-1.5	-2.2
CCOC(=O)c1ccc(-n2c(C)nc3ccc(Br)cc3c2=O)cc1	0.1	1.4	1.6	1.8	2.7*	0.4
CCc1cc2c(SCC(=O)N3CCN(C(=O)c4cccs4)CC3)ncnc2s1	x	-2.0	0.0	1.1	-1.8	-0.7
CC(C)(C)c1ccc(S(=O)(=O)NNC(=O)c2cc3ccccc3[nH]2)cc1	x	7.6	6.5*	-1.2	0.2	1.1
[O-][n+]1cccc2c(Br)cc(Br)c(O)c21	-0.8	0.9	2.4	4.5*	-0.8	0.3
O=C(NC(=S)Nc1ccccc1F)c1ccc(Br)o1	11.3*	10.1	5.2	0.8	0.3	1.1
CCCC(=O)Nc1ccc(NC(=O)c2ccco2)c(OC)c1	-0.9	5.8	1.9	1.3	-0.4	3.7*
Clc1ccc(-c2nnc(-c3cccc4ccccc34)o2)cc1	x	1.9	3.5	-0.1	0.9	2.7
S=C(Nc1ccccc1I)OC1CCC12CCC(c1ccccc1)CC2 (centres undefined)	x	-1.1	-0.3	x	-0.6	x
COc1ccc(S[C@]2(C(=O)NCCCN(C)C)CC(=O)N[C@@H]2c2ccc(OC)cc2)cc1	x	-1.4	0.9	x	-0.7	-0.1
COc1cccc(COC(=O)CSCC(=O)Nc2ccc(C)cc2)c1OC	x	1.6	-0.4	0.3	-1.3	0.0
